Screening results deposited in PubChem BioAssay by National Center for Advancing Translational Sciences (NCATS).
This excerpt belongs to a sample that is enriched for hits.
IL1B secr inh: qHTS for Inhibitors of Inflammasome Signaling: IL-1-beta AlphaLISA Primary Screen | AID 743279, 2014 | THP-1 LPS/ATP IL-1B secretion, AlphaLISA, 16 h; hits give low values | actives 4.7% (n = 360,000) | activity change, % at 57.5 µM; in the data active means activity change below about -50%; inconclusive means mostly about -30% to -49%
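THP-1 cells pretreated 1 hr with compounds (up to 57.5 uM final), then stimulated with LPS (250 ng/mL final) plus ATP (1.25 mM final); secreted IL-1B measured by AlphaLISA after 16 hr, decreased signal indicating inhibition.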
DT40 TDP1 no CPT: qHTS for Inhibitors of human tyrosyl-DNA phosphodiesterase 1 (TDP1): qHTS in cells in absence of CPT. DT40 Tdp1-/- hTDP1 cells, no CPT, ATP luminescence, 48 h. Potency, µM (highest dose often 46.2 µM), for inactives: at the top dose activity change, negative = growth inhibition, actives largely listed as inhibitors. actives 15% (n = 420,000). AID 686978, 2013; further: potency means the concentration at half of the fitted maximal effect; nearly all actives have a fitted effect of over 55% in size
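Compound effects on proliferation are scored in DT40 Tdp1-/-;hTDP1 cells in the absence of CPT. ATP levels (CellTiter-Glo luminescence) are recorded after a ≥48 hr, 37 °C incubation.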
HT1080 IDH1KD tx: qHTS for induction of synthetic lethality in tumor cells producing 2HG: qHTS for the HT-1080-IDH1KD cell line. HT-1080 IDH1 knockdown viability, ATP luminescence, 48 h. Potency, µM (top dose mostly 46.1 µM), for the others: at the highest dose activity, negative = toxicity, actives largely listed as cytotoxic. actives 2% (n = 360,000);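 further: potency means the concentration at half of the fitted maximal effect; 0% = DMSO wells and -100% = cell-free medium wells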
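IDH1KD HT-1080 cells, 750/well, RPMI + 5% FBS; compound pinned after 2 h settling; 48 h, 37 °C; CellTiter-Glo luminescence; % activity normalised to DMSO and no-cell wells; curves fitted, classed by r2 and efficacy.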
HT1080-NT tox: qHTS for induction of synthetic lethality in tumor cells producing 2HG: qHTS for the HT-1080-NT fibrosarcoma cell line; HT-1080-NT fibrosarcoma viability, CellTiter-Glo ATP luminescence, 48 h; Potency, µM (top dose mostly 46.1 µM), without a hit: at the highest dose activity, negative = less viability, hits mostly cytotoxic; actives 1.6% (n = 360,000); AID 686970, 2013;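 further: NT is the 2HG producing partner of a matched IDH1 knockdown line; potency means the concentration at half of the fitted maximal effect; 0% = DMSO-treated cells and -100% = media-only wells without cells; nearly all actives have a fitted effect of over 55% in size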
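Viability by CellTiter-Glo luminescence after 48 h compound exposure at 37C of HT-1080-NT cells (750/well, RPMI, 5% FBS). % activity scaled between DMSO wells and medium-only wells, then curve-fitted and categorized by curve class.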
12-LOX inh: Primary qHTS assay for inhibitors of human arachidonate 12S-lipoxygenase (ALOX12): Round 2 | actives 1.1% (n = 580,000) | Potency, µM (titrated, usually from 108 µM), inactives show at the top dose activity change, negative = inhibition, hits mostly inhibitors | purified 12hLO, xylenol orange hydroperoxide absorbance | Polyunsaturated fatty acid lipoxygenase ALOX12 (Homo sapiens), P18054 | AID 1671190, 2021; further: potency means the concentration at half of the fitted maximal effect
Target sequence (P18054 whole entry, looked up): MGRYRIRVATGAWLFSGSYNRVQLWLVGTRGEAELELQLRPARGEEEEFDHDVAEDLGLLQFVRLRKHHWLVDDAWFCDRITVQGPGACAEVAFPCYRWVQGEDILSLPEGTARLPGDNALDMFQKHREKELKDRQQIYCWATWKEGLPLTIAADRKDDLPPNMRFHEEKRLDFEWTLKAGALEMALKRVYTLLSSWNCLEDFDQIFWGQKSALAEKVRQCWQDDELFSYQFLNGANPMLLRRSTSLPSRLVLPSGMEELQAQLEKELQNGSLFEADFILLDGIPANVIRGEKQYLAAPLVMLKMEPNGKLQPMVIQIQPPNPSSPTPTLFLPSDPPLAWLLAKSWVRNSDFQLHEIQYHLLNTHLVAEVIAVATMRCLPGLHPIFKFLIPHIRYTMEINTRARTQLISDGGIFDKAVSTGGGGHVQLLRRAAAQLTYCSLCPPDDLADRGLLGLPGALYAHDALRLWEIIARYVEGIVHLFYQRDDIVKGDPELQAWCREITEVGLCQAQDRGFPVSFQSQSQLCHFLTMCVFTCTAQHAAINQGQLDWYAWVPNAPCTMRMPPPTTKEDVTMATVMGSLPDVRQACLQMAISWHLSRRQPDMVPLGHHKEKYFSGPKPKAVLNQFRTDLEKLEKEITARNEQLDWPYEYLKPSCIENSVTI
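Hydroperoxide product was detected by ferrous iron/xylenol orange as the 573 to 405 nm absorbance ratio. Arachidonic acid at 40 uM (final) was turned over for 30 min at room temperature by 150 nM human 12hLO, pH 7.0 Hepes buffer, after 15 min compound preincubation.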
DT40 TDP1 CPT: qHTS for Inhibitors of human tyrosyl-DNA phosphodiesterase 1 (TDP1): qHTS in cells in presence of CPT. chicken DT40 Tdp1-/-;hTDP1 cells + 20 nM CPT, ATP luminescence, 48 h. Potency, µM (doses to about 46.2 µM), for inactives: at the highest dose activity change, negative = growth inhibition, most hits filed as inhibitors. actives 12% (n = 420,000); further: potency means the concentration at half of the fitted maximal effect; nearly all actives have a fitted effect of over 55% in size
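Chicken DT40 Tdp1-/- cells complemented with human TDP1, 400 cells/well, exposed to compounds plus 20 nM camptothecin for at least 48 h at 37 C; viability read as ATP content by CellTiter-Glo luminescence.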
* hit, by the source's call; [ ] = dose if it differs, or a comment. Unless noted, the call rests on the fitted dose curve; in most records, active means well fitted curve in the direction sought with a large enough effect; inconclusive means small, poorly fitted or top-dose-only effect, or another doubt; inactive means no such curve, though single readings can be large; an effect the other way counts as inactive or inconclusive. Unless noted, on the % scale 0 is the no-effect control and ±100 the full control effect.

For COCCN(Cc1cc2cc(C)ccc2n2nnnc12)C(=S)Nc1cccc(C)c1 the results were IL1B secr inh 16, DT40 TDP1 no CPT inconclusive, HT1080 IDH1KD tx 0%, HT1080-NT tox -2%, 12-LOX inh -2% and DT40 TDP1 CPT inconclusive.
`CCN(CC)CCCNC(=O)c1cc2c(-c3cccc(OC)c3)nn(C)c2s1` gave IL1B secr inh inconclusive, DT40 TDP1 no CPT 15µM*, HT1080 IDH1KD tx inconclusive, HT1080-NT tox inconclusive, 12-LOX inh 0% and DT40 TDP1 CPT inconclusive.
Screening COc1ccc(N2CC(O)(c3ccc(F)cc3)[N+]3=C2CCCC3)cc1 (stereo unspecified) returned IL1B secr inh -21, DT40 TDP1 no CPT inconclusive, HT1080 IDH1KD tx 10%, HT1080-NT tox -16%, 12-LOX inh -3% and DT40 TDP1 CPT inconclusive.
Screening NC(Cc1ccc(C(F)(F)F)cc1)c1csc(Nc2cnccn2)n1 (stereo unspecified) returned IL1B secr inh inconclusive, DT40 TDP1 no CPT 5.8µM*, HT1080 IDH1KD tx inconclusive, HT1080-NT tox inconclusive, 12-LOX inh -15% and DT40 TDP1 CPT 6.5µM*.
CCCCNC(=O)c1nn(C)c2c1CSc1ccccc1-2 was read as DT40 TDP1 no CPT inconclusive, 12-LOX inh -21% and DT40 TDP1 CPT 16µM*.
For CN1CCN(c2ncnc3ccc(-c4cccc(NS(C)(=O)=O)c4)cc23)CC1 the results were DT40 TDP1 no CPT 6.5µM*, 12-LOX inh inconclusive and DT40 TDP1 CPT 3.7µM*.
Screening C=CCNCCCOc1ccc(Cl)cc1C(C)(C)C returned IL1B secr inh -85*, DT40 TDP1 no CPT inconclusive, HT1080 IDH1KD tx inconclusive, HT1080-NT tox -7%, 12-LOX inh inconclusive and DT40 TDP1 CPT inconclusive.
Cc1ccc(OCc2nc3ccccc3n2Cc2ccccc2Cl)cc1 was read as DT40 TDP1 no CPT inconclusive, 12-LOX inh -23% and DT40 TDP1 CPT 21µM*.
Screening Cc1cccc(Cn2c(CNS(=O)(=O)c3ccc4c(c3)CCCC4)nc3cccnc32)c1 returned DT40 TDP1 no CPT 16µM*, 12-LOX inh -15% and DT40 TDP1 CPT inconclusive.
`Cc1cccc(C(=O)N2CCC3(CC2)OCC(C(=O)N2CCCC2)N3C(=O)c2cccc(C)c2)c1` (stereo unspecified) gave 12-LOX inh 19%.
Screening CN(CCc1ccccc1)C(=O)c1ccc(NC(=O)Cc2ccc(NC(=O)C3CCN(C(=O)C4CCCCC4)CC3)cc2)cc1 returned IL1B secr inh 2, DT40 TDP1 no CPT 16µM*, HT1080 IDH1KD tx inconclusive, HT1080-NT tox -20%, 12-LOX inh 6% and DT40 TDP1 CPT inconclusive.
For Cc1ccccc1C(=O)N[C@H](C(=O)N1CCC[C@H]1C(=O)NCCc1ccccc1Cl)c1ccccc1 the results were 12-LOX inh -3%.
`CN(C)Cc1c(O)ccc2ccccc12` gave IL1B secr inh 0, DT40 TDP1 no CPT inconclusive, HT1080 IDH1KD tx -3%, HT1080-NT tox 3%, 12-LOX inh 0% and DT40 TDP1 CPT inconclusive.
For c1ccc(CN2CCCCC2c2nc(CCOCC3CCCC3)no2)nc1 (stereo unspecified) the results were 12-LOX inh 63%.
Screening Cc1cccc(Cn2c(CN3CCCC(C)C3)nc3c2c(=O)n(C)c(=O)n3C)c1 (stereo unspecified) returned DT40 TDP1 no CPT inconclusive, 12-LOX inh -7% and DT40 TDP1 CPT inconclusive.
Screening CN(Cc1ccccc1)c1nc2c(c(=O)n(C)c(=O)n2C)n1CCSc1ncccn1 returned IL1B secr inh 6, DT40 TDP1 no CPT 18µM*, HT1080 IDH1KD tx -1%, HT1080-NT tox -3%, 12-LOX inh -1% and DT40 TDP1 CPT 23µM*.
Screening CCCCc1cc(=O)oc2c(C)c(OCC)ccc12 returned 12-LOX inh -10%.
For Cc1[nH]nc(N=CC2=C(O)CC(C)(C)CC2=O)c1-c1ccc(Cl)cc1 the results were IL1B secr inh -7, DT40 TDP1 no CPT 12µM*, HT1080 IDH1KD tx 1%, HT1080-NT tox 4%, 12-LOX inh 14% and DT40 TDP1 CPT 12µM*.
`Cc1noc(C)c1C(=O)N1CCC2(CC1)CN(C(=O)c1ccc(Cl)cc1)CCO2` gave 12-LOX inh 5%[6.33 µM].
For Cc1ccn2cc(-c3ccc4c(c3)NC(=O)CO4)nc2c1 the results were IL1B secr inh -13, DT40 TDP1 no CPT -24%, HT1080 IDH1KD tx 2%, HT1080-NT tox 17%, 12-LOX inh -11% and DT40 TDP1 CPT 0%.
Screening OCC1(CC2CC2)CCCN(Cc2cccc(OCc3ccccn3)c2)C1 (stereo unspecified) returned 12-LOX inh -19%.
For Nc1ccc(-c2cnc(-c3ccc(N)cc3)nc2)cc1 the results were IL1B secr inh -22, DT40 TDP1 no CPT inconclusive, HT1080 IDH1KD tx inconclusive, HT1080-NT tox -6%, 12-LOX inh 0% and DT40 TDP1 CPT -9%.
CC1=C/C(=C/N(C)c2ccccc2)C(=O)S1 was read as IL1B secr inh -11, DT40 TDP1 no CPT 26µM*, HT1080 IDH1KD tx 2%, HT1080-NT tox 13%, 12-LOX inh inconclusive and DT40 TDP1 CPT 21µM*.
CCN(Cc1ccccc1)S(=O)(=O)c1ccc(C(=O)N(CCCN(C)C)c2nc3cc(OC)ccc3s2)cc1 was read as IL1B secr inh -100*, DT40 TDP1 no CPT 23µM*, HT1080 IDH1KD tx inconclusive, HT1080-NT tox inconclusive, 12-LOX inh inconclusive and DT40 TDP1 CPT inconclusive.
`CCCCc1cc(=O)oc2cc(C)cc(O)c12` gave IL1B secr inh -15, DT40 TDP1 no CPT inconclusive, HT1080 IDH1KD tx 0%, HT1080-NT tox -13%, 12-LOX inh -24% and DT40 TDP1 CPT inconclusive.
